{
  "source": "ChEMBL document CHEMBL2218924",
  "about": "“A broad activity screen in support of a chemogenomic map for kinase signalling research and drug discovery” (Biochem J, 2013)",
  "data": [
    {"target": "T1, NUAK family SNF1-like kinase 1 (Homo sapiens) (UniProt O60285)", "T1 sequence (whole entry)": "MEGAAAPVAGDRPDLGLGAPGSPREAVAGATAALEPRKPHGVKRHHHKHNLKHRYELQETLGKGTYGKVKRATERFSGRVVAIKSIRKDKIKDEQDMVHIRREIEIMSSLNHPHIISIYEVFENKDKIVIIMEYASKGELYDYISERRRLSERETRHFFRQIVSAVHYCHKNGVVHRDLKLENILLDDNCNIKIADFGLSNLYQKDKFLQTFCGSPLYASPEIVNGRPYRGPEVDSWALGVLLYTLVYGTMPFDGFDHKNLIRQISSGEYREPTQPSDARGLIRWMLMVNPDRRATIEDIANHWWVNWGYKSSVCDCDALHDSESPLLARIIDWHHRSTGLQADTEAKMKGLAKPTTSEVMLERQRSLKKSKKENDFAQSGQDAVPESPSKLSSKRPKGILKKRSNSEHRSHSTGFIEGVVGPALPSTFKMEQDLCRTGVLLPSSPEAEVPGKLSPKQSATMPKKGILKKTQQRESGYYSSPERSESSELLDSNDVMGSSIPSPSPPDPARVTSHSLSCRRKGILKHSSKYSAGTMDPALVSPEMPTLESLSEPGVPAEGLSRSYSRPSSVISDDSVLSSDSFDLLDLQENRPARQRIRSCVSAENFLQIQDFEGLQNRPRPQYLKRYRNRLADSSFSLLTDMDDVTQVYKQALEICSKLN", "conditions": "at 10 µM", "units": {"residual activity": "%"}, "values": [
      {"smiles": "CC(=O)c1ccc(N2CCOCC2)cc1O", "residual activity": 92},
      {"smiles": "COc1ccc(OC)c2c(=S)c3ccccc3[nH]c12", "residual activity": 84},
      {"smiles": "O=C1Nc2ccccc2/C1=C1/Nc2ccccc2/C1=N\\OCCC(O)CO", "note": "(stereo not given)", "residual activity": 5},
      {"smiles": "c1ccc2c(-c3ccncc3)c[nH]c2c1", "residual activity": 84},
      {"smiles": "Nc1ccc2ncnc(NCCc3ccc(Oc4ccccc4)cc3)c2c1", "residual activity": 23},
      {"smiles": "CO[C@H]1C[C@@H]2CC[C@@H](C)[C@@](O)(O2)C(=O)C(=O)N2CCCC[C@H]2C(=O)O[C@H]([C@H](C)C[C@@H]2CC[C@@H](O)[C@H](OC)C2)CC(=O)[C@H](C)/C=C(\\C)[C@@H](O)[C@@H](OC)C(=O)[C@H](C)C[C@H](C)/C=C/C=C/C=C/1C", "residual activity": 96},
      {"smiles": "N#CC(C#N)=C(N)/C(C#N)=C/c1ccc(O)cc1", "residual activity": 96},
      {"smiles": "O=C1Nc2cc(Br)ccc2/C1=C1/Nc2ccccc2/C1=N\\O", "residual activity": 18},
      {"smiles": "Cc1cncc2cccc(S(=O)(=O)N3CCCN(C(=O)CN)C[C@H]3C)c12", "residual activity": 71},
      {"smiles": "O=[N+]([O-])c1ccc(-c2nc(-c3ccc(F)cc3)c(-c3ccncc3)[nH]2)cc1", "residual activity": 89},
      {"smiles": "CCOc1cc2ncnc(Nc3cccc(Br)c3)c2cc1OCC", "residual activity": 57},
      {"smiles": "COc1ccc(C(=O)Nc2sc3c(c2C(N)=O)CCCC3)cc1OC", "residual activity": 75},
      {"smiles": "N#Cc1cnc2cnc(NCc3cccnc3)cc2c1Nc1ccc(F)c(Cl)c1", "residual activity": -1},
      {"smiles": "O=C1c2ccccc2-[n+]2ccc3c([nH]c4ccccc43)c21", "residual activity": 83},
      {"smiles": "Oc1ccc(Nc2nc(-c3ccc(Cl)cc3)cs2)cc1", "residual activity": 84},
      {"smiles": "CC(=O)O/N=C1\\C(=C2\\C(=O)Nc3cc(Br)ccc32)Nc2ccccc21", "residual activity": 19},
      {"smiles": "CC(C)n1cnc2c(NCc3ccccc3)nc(NCCCO)nc21", "residual activity": 83}
    ]},
    {"target": "T2, Mitogen-activated protein kinase kinase kinase 5 (Homo sapiens) (UniProt Q99683)", "T2 sequence (whole entry)": "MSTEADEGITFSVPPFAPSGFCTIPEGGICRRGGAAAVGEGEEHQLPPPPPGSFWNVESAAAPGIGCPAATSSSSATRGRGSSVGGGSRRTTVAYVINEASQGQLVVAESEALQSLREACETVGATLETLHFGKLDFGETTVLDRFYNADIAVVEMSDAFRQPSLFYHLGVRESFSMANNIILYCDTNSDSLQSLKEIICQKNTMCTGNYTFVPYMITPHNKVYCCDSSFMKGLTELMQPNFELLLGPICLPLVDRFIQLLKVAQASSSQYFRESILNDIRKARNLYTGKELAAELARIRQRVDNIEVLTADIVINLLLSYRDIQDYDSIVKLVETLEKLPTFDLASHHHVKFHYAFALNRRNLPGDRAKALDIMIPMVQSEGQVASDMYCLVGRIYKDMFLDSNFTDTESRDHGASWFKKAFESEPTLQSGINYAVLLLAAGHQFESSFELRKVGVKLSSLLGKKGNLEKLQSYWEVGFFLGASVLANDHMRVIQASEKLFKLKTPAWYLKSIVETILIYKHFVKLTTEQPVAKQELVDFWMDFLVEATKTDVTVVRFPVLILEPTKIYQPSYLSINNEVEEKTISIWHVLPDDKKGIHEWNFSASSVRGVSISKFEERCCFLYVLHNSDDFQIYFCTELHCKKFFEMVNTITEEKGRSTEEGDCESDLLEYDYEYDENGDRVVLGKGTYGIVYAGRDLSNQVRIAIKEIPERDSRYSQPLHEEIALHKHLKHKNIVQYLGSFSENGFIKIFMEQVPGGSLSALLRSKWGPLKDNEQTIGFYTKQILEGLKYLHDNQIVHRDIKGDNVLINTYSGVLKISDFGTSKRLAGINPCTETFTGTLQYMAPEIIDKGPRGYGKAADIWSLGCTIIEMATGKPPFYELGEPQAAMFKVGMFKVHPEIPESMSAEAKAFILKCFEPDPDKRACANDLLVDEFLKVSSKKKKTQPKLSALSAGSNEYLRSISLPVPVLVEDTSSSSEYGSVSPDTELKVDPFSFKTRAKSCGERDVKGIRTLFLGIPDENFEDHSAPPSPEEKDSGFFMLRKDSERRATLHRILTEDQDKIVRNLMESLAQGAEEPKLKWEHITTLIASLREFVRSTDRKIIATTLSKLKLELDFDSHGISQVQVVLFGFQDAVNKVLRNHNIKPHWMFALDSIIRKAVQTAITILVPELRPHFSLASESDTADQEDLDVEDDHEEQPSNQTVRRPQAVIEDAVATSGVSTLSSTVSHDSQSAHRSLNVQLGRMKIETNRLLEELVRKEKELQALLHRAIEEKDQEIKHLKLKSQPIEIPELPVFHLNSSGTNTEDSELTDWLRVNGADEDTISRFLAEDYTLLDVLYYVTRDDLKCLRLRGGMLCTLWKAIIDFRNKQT", "conditions": "at 1 µM", "units": {"residual activity": "%"}, "values": [
      {"smiles": "C[C@@H](N)[C@H]1CC[C@H](C(=O)Nc2ccncc2)CC1", "residual activity": 101},
      {"smiles": "c1ccc(-c2n[nH]c3c2oc2ccccc23)cc1", "residual activity": 95},
      {"smiles": "COc1cc2ncc(-c3ccccc3)nc2cc1OC", "residual activity": 83},
      {"smiles": "Cc1nc(-c2ccccc2)c(-c2ccncc2)o1", "residual activity": 100},
      {"smiles": "Cc1cc(Nc2nc(-c3ccccc3)nc3ccccc23)n[nH]1", "residual activity": 94},
      {"smiles": "CCN(CC)C(=O)c1ccc(Nc2nc(OCC3CCCCC3)c3nc[nH]c3n2)cc1", "residual activity": 80},
      {"smiles": "COc1cc2ncnc(Nc3ccc(O)c(Br)c3)c2cc1OC", "residual activity": 77},
      {"smiles": "COc1cccc(-c2cc(=O)c3ccccc3o2)c1N", "residual activity": 119},
      {"smiles": "Oc1n[nH]c2nnc(-c3c(-c4ccccc4)nn4ccccc34)cc12", "residual activity": 111},
      {"smiles": "Cc1cc2ncc(-c3ccccc3)nc2cc1C", "residual activity": 78},
      {"smiles": "CO[C@@H]1[C@H](N(C)C(=O)c2ccccc2)C[C@H]2O[C@]1(C)n1c3ccccc3c3c4c(c5c6ccccc6n2c5c31)C(=O)NC4", "residual activity": 96},
      {"smiles": "COc1ccc(S(=O)(=O)N(CCO)c2ccccc2CN(C)C/C=C/c2ccc(Cl)cc2)cc1", "residual activity": 94},
      {"smiles": "O=C1NC(=O)c2c1c1c3ccccc3[nH]c1c1[nH]c3cc(Br)ccc3c21", "residual activity": 102},
      {"smiles": "COc1cc2ncnc(Nc3ccc(NC(=O)c4ccccc4)cc3)c2cc1OC", "residual activity": 103},
      {"smiles": "NC(=O)c1ccc2[nH]c(-c3ccc(Oc4ccc(Cl)cc4)cc3)nc2c1", "residual activity": 80},
      {"smiles": "O=Nc1c(-c2c(O)[nH]c3ccccc23)[nH]c2ccccc12", "residual activity": 52},
      {"smiles": "CC(=O)c1ccc(N2CCOCC2)cc1O", "residual activity": 92},
      {"smiles": "COc1ccc(OC)c2c(=S)c3ccccc3[nH]c12", "residual activity": 96},
      {"smiles": "O=C1Nc2ccccc2/C1=C1/Nc2ccccc2/C1=N\\OCCC(O)CO", "note": "(stereo not given)", "residual activity": 68},
      {"smiles": "c1ccc2c(-c3ccncc3)c[nH]c2c1", "residual activity": 93},
      {"smiles": "Nc1ccc2ncnc(NCCc3ccc(Oc4ccccc4)cc3)c2c1", "residual activity": 87},
      {"smiles": "CO[C@H]1C[C@@H]2CC[C@@H](C)[C@@](O)(O2)C(=O)C(=O)N2CCCC[C@H]2C(=O)O[C@H]([C@H](C)C[C@@H]2CC[C@@H](O)[C@H](OC)C2)CC(=O)[C@H](C)/C=C(\\C)[C@@H](O)[C@@H](OC)C(=O)[C@H](C)C[C@H](C)/C=C/C=C/C=C/1C", "residual activity": 85},
      {"smiles": "N#CC(C#N)=C(N)/C(C#N)=C/c1ccc(O)cc1", "residual activity": 81},
      {"smiles": "O=C1Nc2cc(Br)ccc2/C1=C1/Nc2ccccc2/C1=N\\O", "residual activity": 91},
      {"smiles": "Cc1cncc2cccc(S(=O)(=O)N3CCCN(C(=O)CN)C[C@H]3C)c12", "residual activity": 98},
      {"smiles": "O=[N+]([O-])c1ccc(-c2nc(-c3ccc(F)cc3)c(-c3ccncc3)[nH]2)cc1", "residual activity": 96},
      {"smiles": "CCOc1cc2ncnc(Nc3cccc(Br)c3)c2cc1OCC", "residual activity": 115},
      {"smiles": "COc1ccc(C(=O)Nc2sc3c(c2C(N)=O)CCCC3)cc1OC", "residual activity": 114},
      {"smiles": "N#Cc1cnc2cnc(NCc3cccnc3)cc2c1Nc1ccc(F)c(Cl)c1", "residual activity": 85},
      {"smiles": "O=C1c2ccccc2-[n+]2ccc3c([nH]c4ccccc43)c21", "residual activity": 89},
      {"smiles": "Oc1ccc(Nc2nc(-c3ccc(Cl)cc3)cs2)cc1", "residual activity": 96},
      {"smiles": "CC(=O)O/N=C1\\C(=C2\\C(=O)Nc3cc(Br)ccc32)Nc2ccccc21", "residual activity": 92},
      {"smiles": "CC(C)n1cnc2c(NCc3ccccc3)nc(NCCCO)nc21", "residual activity": 113}
    ]}
  ]
}
